High-throughput results: PubChem BioAssay, National Center for Advancing Translational Sciences (NCATS)
In the library only some 18% were active in any assay of this set; here they are far more common.
KAT2A inh: blocks human GCN5L2 histone acetyltransferase. GCN5L2 HAT assay, ThioGlo1 CoA-SH fluorescence. AID 504327. hit rate 0.21% among 390,000. Q92830. Potency, µM (doses to about 58.9 µM), usual class: inhibitors
Target sequence (Q92830 whole entry, looked up): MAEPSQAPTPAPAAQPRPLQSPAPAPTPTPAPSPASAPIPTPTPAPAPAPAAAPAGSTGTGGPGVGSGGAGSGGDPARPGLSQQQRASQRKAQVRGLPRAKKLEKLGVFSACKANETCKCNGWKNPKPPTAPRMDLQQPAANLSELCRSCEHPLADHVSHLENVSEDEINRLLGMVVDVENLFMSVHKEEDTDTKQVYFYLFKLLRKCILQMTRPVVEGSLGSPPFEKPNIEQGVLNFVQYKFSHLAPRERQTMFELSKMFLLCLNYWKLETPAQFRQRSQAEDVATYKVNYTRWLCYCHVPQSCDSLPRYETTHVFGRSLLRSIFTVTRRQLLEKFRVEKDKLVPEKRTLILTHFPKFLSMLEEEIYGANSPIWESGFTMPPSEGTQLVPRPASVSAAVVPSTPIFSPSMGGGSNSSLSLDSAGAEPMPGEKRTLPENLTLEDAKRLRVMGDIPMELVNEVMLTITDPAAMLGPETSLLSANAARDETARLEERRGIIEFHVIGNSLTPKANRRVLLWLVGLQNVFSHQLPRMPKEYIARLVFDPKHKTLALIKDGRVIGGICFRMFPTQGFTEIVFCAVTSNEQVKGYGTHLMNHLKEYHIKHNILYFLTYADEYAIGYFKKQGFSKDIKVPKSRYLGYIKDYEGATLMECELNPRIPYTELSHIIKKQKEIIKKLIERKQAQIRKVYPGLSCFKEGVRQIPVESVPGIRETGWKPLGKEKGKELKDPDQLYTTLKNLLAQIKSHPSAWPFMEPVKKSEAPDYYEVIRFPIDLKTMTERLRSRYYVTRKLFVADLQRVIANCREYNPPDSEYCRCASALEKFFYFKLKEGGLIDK
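ThioGlo1-coupled HAT assay: 20nM GCN5L2, 70uM acetyl-CoA, 75uM H3(1-25) peptide, pH 7.5. Fluorescence read at 340/540nm at start and after 20 min at room temperature.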
VDR inh: vitamin D3 receptor (human) inhibition; AID 504847; Potency, µM, most hits filed as inhibitors; VDR-SRC2-3 peptide fluorescence polarization, 2 h; hit rate 0.93% among 400,000
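Fluorescence polarization assay measuring small-molecule disruption of VDR binding to the coregulator peptide SRC2-3. Compounds were pin-transferred (23 nl) into the reagent mix and incubated 2 h at room temperature before reading.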
DT40 TDP1 CPT: growth inhibition of DT40 Tdp1-/-;hTDP1 cells with camptothecin (screen for TDP1 inhibitors) | AID 686979 | hit rate 12% among 420,000 | chicken DT40 Tdp1-/-;hTDP1 cells + 20 nM CPT, ATP luminescence, 48 h | Potency, µM (series often up to 46.2 µM), hits mostly inhibitors; also: nearly all actives have a fitted effect of over 55% in size
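Cell growth measured by CellTiter-Glo luminescence after a minimum 48 h, 37 C compound exposure with 20 nM CPT in Tdp1-knockout DT40 cells stably expressing hTDP1, seeded 400/well; qHTS titration format.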
PLK1 PBD inh: PLK1 (human) polo-box domain binding inhibition; P53350; Plk1 PBD binding of FITC phosphopeptide, fluorescence polarization; Potency, µM, hits mostly inhibitors; hit rate 2.8% among 360,000; AID 720504; also: series mostly up to about 57 µM; nearly all actives have a fitted effect of over 65% in size
TDP1 cell noCPT: qHTS for Inhibitors of human tyrosyl-DNA phosphodiesterase 1 (TDP1): qHTS in cells in absence of CPT | Potency, µM (series often up to 46.2 µM), hits mostly inhibitors | AID 686978, 2013 | hit rate 15% among 420,000 | DT40 Tdp1-/- hTDP1 cells, no CPT, ATP luminescence, 48 h; also: nearly all actives have a fitted effect of over 55% in size
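Camptothecin absent (DMSO only). Human TDP1-complemented DT40 knockout cells, 400 cells/well, 37 °C for minimum 48 hr; ATP measured via CellTiter-Glo, 30 min dark incubation, luminescence.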
TDP1 block: TDP1 (human) enzyme inhibition; Q9NUW8; recombinant TDP1, AlphaScreen DNA substrate cleavage; Potency, µM (top dose mostly 130 µM), hits mostly inhibitors; hit rate 0.28% among 350,000; AID 485290; also: nearly all actives have a fitted effect of over 40% in size
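Tdp1 1 nM final; 15 min RT w/ cpd; substrate 15 nM, 5 min; beads 10 ug/ml, 10 min; AlphaScreen read. Neg ctrl: no enzyme.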
Numbers stand for hits; - = inactive; ? = inconclusive; . = no result given; [ ] = dose if it differs, or a comment. Calls follow the shape of the dose curve; as a rule, active = well fitted curve in the direction sought with a large enough effect; inconclusive = small, poorly fitted or top-dose-only effect, or another doubt; inactive = no such curve, though single readings can be large; an effect the other way counts as inactive or inconclusive.

SMILES	KAT2A inh	VDR inh	DT40 TDP1 CPT	PLK1 PBD inh	TDP1 cell noCPT	TDP1 block
O=C(N/N=C/c1ccncc1)C12CC3CC(CC(C3)C1)C2	-	-	-	38µM	-	-
COc1ccc(CNC(=O)C2CCCN(Cc3nc(-c4cccc(C)c4)oc3C)C2)cc1 (stereo not drawn)	-	-	13µM	-	13µM	-
O=C(NN=C1c2ccccc2-c2ccccc21)c1ccccc1Br	-	-	-	-	-	-
COc1ccc(-n2ccnc2SCC(=O)NCc2ccc(F)cc2)c(OC)c1	-	-	?	-	-	-
N#C/C(=C/c1ccc(O)c(O)c1)C(=O)NCc1ccc(Cl)cc1	-	-	25.9µM	-	?	-[0.0935 µM]
C/C(=N\Nc1ccccn1)c1ccc(C(C)C)cc1	-	-	?	-	?	-
O=C(CCCCn1c(=O)c2ccccc2n(CC(=O)Nc2cccc(F)c2)c1=O)NCc1ccccc1Cl	-	-	-	.	-	-
COc1ccc(NC(=O)C/C(C)=N/NC(=O)c2cccs2)c([N+](=O)[O-])c1	-	-	-	-	-	-
CCN(CC)c1ccc(S(=O)(=O)N2CCOCC2)cc1NC(=O)c1cc(=O)c2ccccc2o1	-	-	8.2µM	-	7.31µM	-
CCOC(=O)N1CCN(CC(O)COc2ccc3c(c2)CCC3)CC1 (stereo not drawn)	-	-	-	-	-	-
CC(=O)OCC=C1CCC2C3CC(C)C4=CC(=O)CCC4(C)C3C(O)CC12C (stereo not drawn)	.	-	?	-	?	.
Cc1ccccc1CSc1nc2n(n1)C(c1cccs1)C1=C(CCCC1=O)N2 (stereo not drawn)	-[0.501 µM]	-	21µM	?	18µM	-
CC(NC(=O)c1sc2ccccc2c1Cl)C1CCCO1 (stereo not drawn)	-	-	20.6µM	-	?	-
COc1ccc(C)cc1NC(=O)CSc1ncc2c(n1)-c1ccc(Cl)cc1N(Cc1ccccc1)S2(=O)=O	-	-	9.2µM	.	?	-
COc1cc(/C=C/C(=O)Nc2ccc(S(=O)(=O)Nc3ncccn3)cc2)ccc1OCC#N	.	-	-	-	?	.
CCOC(=O)c1cc(-c2ccccc2)n(CC(=O)NC(C)c2ccccc2)c1C (stereo not drawn)	-	-	18.4µM	.	9.2µM	-
O=C(NC1C2CC3CC(C2)CC1C3)C1CCCCC1 (stereo not drawn)	-	-	-	-	-	.
O=C(Nc1ccnn1C1CCN(Cc2ccccc2OC(F)F)CC1)c1cccnc1	-	-	?	-	?	-
O=C1C(=Cc2ccccn2)CCc2ccccc21	.	.	15µM	-	4.1µM	.
CC[C@H](C)[C@@H]1NC(=O)[C@@H](CC(C)C)NC(=O)[C@H](C(C)C)NC(=O)[C@H]2CSSC[C@H](NC1=O)C(=O)N2	.	.	0.065µM	-	0.033µM	.
Cc1c(C(=O)NCc2ccc3c(c2)OCO3)sc(=O)n1Cc1cccc(F)c1	.	.	?	-	?	.
O=C(CCNS(=O)(=O)c1ccccc1F)N1CCN(C/C=C/c2ccccc2)CC1	-	-	-	-	?	-
Cc1cccc(C)c1OCc1nc2c3cnn(-c4ccccc4F)c3ncn2n1	-	-	-	.	-	-
C=CCc1cc(C=Nc2ccc(N3CCOCC3)cc2)cc(OCC)c1O	.	-	-	-	16.4µM	.
CCN(CC)CCNC(=O)CNC(=O)c1nn(-c2ccc(OC)cc2OC)c(=O)c2ccccc12	-	-	-	-	-	.
SMILES	KAT2A inh	VDR inh	DT40 TDP1 CPT	PLK1 PBD inh	TDP1 cell noCPT	TDP1 block
N#Cc1ccc(C(=O)Nn2cnnc2)cc1	?	-	-	-	-	.
C=CCC1(CC=C)CCCN1C(=O)Cn1nnnc1CN(C)C(C)C	-	-	-	-	-	.
Cc1nc(-c2ccc(F)cc2)sc1CCNC(=O)c1cccs1	-	-	20.6µM	.	?	-
CCc1ccc(NC(=O)CCn2nc(-c3ccccc3OC)c3c(C)cc(C)nc32)cc1	-	-	?	.	21µM	-
Cc1cccc2c1-c1sc(C(=O)N3CCCCC3)cc1CO2	-	-	?	-	?	.
O=C(NC(=S)Nc1cccnc1Cl)c1ccc(F)cc1	-	-	-	-	?	.
c1ccc(Oc2c3ccccc3nc3ccccc23)cc1	?	45µM	?	-	21µM	.
C[C@H]1OC(OC2C(O)[C@@H](O)C(OC3C(O)[C@@H](O)C(O)O[C@@H]3CO)O[C@@H]2CO)[C@H](O)C(O)C1N[C@H]1C=C(CO)[C@@H](O)[C@H](O)C1O (stereo partly drawn)	-	-	.	.	.	-
CCCCC/C=C\C\C=C/C=C/C=C/[C@@H](SCC(NC(C)=O)C(=O)O)[C@@H](O)CCCC(=O)O (stereo partly drawn)	-	-	-[0.628 µM]	.	-[0.628 µM]	-
C/C(CC(=O)Nc1ccccn1)=N\NC(=O)c1ccccc1O	-	-	4.1µM	-	16µM	-
Cc1cc(NC(=O)c2cc(-c3cccs3)nc3ccccc23)no1	-	-	20.6µM	-	25.9µM	-
O=C(COc1ccc(Cl)cc1Cl)Nc1ccc(CN2CCCCC2)cc1	-	-	-	-	-	-
COC(=O)c1c(-c2ccc(Cl)cc2)noc1N1CCN(c2cccc(C)c2C)CC1	-	-	16.4µM	.	?	-
CCc1cccc(CC)c1C(OC(C)=O)c1cccnc1 (stereo not drawn)	.	-	-	-	?	.
O=C(Nc1cccc(C(F)(F)F)c1)c1noc2c1CCc1ccccc1-2	-	-	10.3µM	.	?	-
CC1(C(=O)NCc2cccc3ccccc23)CCN1C(=O)C1(c2ccccc2)CCCC1 (stereo not drawn)	.	.	23.1µM	-	20.6µM	.
O=C(C(Br)=Cc1ccccc1)c1ccccc1	.	22µM	0.73µM	?	1.3µM	.
CCCCN(C(=O)c1ccc2c(c1)S(=O)(=O)N=C1CCCCCN12)c1c(N)n(CCCC)c(=O)[nH]c1=O	-	-	-	-	-	-
O=C(Nc1ccc(F)cc1)N(Cc1cccs1)Cc1cc2cc3c(cc2[nH]c1=O)OCO3	-	-	?	-	16.4µM	-
CCN1CCN(Cc2ccc(NC(=O)c3cc(NC(=O)c4cc(C)on4)cc(OC)c3)cc2C(F)(F)F)CC1	-	-	14.6µM	-	16.4µM	.
CN(C)C(CNC(=O)c1ccc2c(=O)n(-c3ccccc3F)c(=S)[nH]c2c1)Cc1ccccc1 (stereo not drawn)	-	-	25.9µM	-	18.4µM	-
N#Cc1ccc(CN2C(=O)NC3(CCCCCC3)C2=O)cc1	-	-	-	-	-	-
NC1=NC(=O)/C(=C/c2cn(Cc3ccccc3)c3ccccc23)S1	-	?	?	-	?	-
COc1ccc(CN2CC(=O)N(c3ccc(C)cc3C)C2=S)cc1OC	-	-	?	?	?	-
N=C1/C(=C/c2ccc(-c3cccc(C(=O)O)c3)o2)C(=O)N=C2SC(CC(=O)N3CCOCC3)=NN12	-	-	-	29.9µM	-	8.91µM
